This note sets out measurements from PubChem BioAssay (NCATS).

Where “and” joins values, the source holds several entries; their conditions need not be identical. Equal entries are not always repeated. Results filed as inconclusive are left out. Calls of active or inactive are those of the source. Unless noted, calls come from the whole dose curve.

The target of assay [1] is Estrogen receptor (Homo sapiens) (UniProt P03372). The assay is described as follows: qHTS assay for small molecule antagonists of estrogen receptor alpha signaling (AID 588513; active = well fitted curve in the direction sought with a large enough effect in the signal ratio, with a control signal flat, not every such curve was filed as active; the % refers to the signal ratio; note: % is set by controls: 0 for no effect and ±100 for the full control effect). In short, it runs like this: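 Antagonist mode: inhibition of 0.5 nM 17-beta-estradiol-driven beta-lactamase reporter in HEK 293 ER-alpha-UAS-bla cells, 18 h at 37C, CCF4 readout after 2 h at RT. Normalised to estradiol and DMSO; titration fitted to Hill.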

Assay [2] concerns the target Glucocorticoid receptor (Homo sapiens) (UniProt P04150). The assay is described as follows: qHTS assay for small molecule agonists of glucocorticoid receptor signaling (AID 588532; active = well fitted curve in the direction sought with a large enough effect in the signal ratio, with a control signal flat; the % refers to the signal ratio;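 note: 100% = dexamethasone at 0.1 µM and 0% = DMSO only wells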). To be noted: HeLa MMTV-bla, beta-lactamase ratio, agonist, 18 h; activation: stronger effect = higher value, percent of dexamethasone control, DMSO zero. In short, it runs like this:
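Cells were plated and rested 3-5 h at 37 C, compounds were added in titration and incubated 18 h, then CCF4 substrate was loaded for 2 h at RT before reading blue/green fluorescence. EC50 came from Hill-equation fitting.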
On the technique in general: In qHTS, concentration-response curves come from the screen itself.

Assay [3] addresses Peroxisome proliferator-activated receptor gamma (Homo sapiens) (UniProt P37231). The assay is described as follows: qHTS assay for small molecule agonists of peroxisome proliferator-activated receptor gamma signaling (AID 588536; active = well fitted curve in the direction sought with a large enough effect in the signal ratio, with a control signal flat, not every such curve was filed as active; the % refers to the signal ratio;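 note: 0% = DMSO basal wells and 100% = rosiglitazone at 2 µM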). In a few lines:
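GeneBLAzer PPAR-gamma-UAS-bla HEK293 cells in 1% charcoal/dextran-treated FBS medium were treated 16 h at 37 C with compounds. Beta-lactamase activity was read by CCF4 ratio (460/530 nm). Response was normalized to 2 uM rosiglitazone (100%) and DMSO, then Hill-fitted for EC50 and efficacy.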

The target is the same in assay [4]. Kind of assay: qHTS assay for small molecule antagonists of peroxisome proliferator-activated receptor gamma signaling (AID 588537; active = well fitted inhibition curve with a large enough effect in the signal ratio, with a control signal flat, not every such curve was filed as active; the % refers to the signal ratio;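 note: reporter cells co-stimulated with 50 nM rosiglitazone agonist during compound treatment; % of control where 0% means no effect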). In short, it runs like this:
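Step one: plate 3000 HEK293 UAS-bla cells per well in medium with 1% stripped serum and hold 6-6.5 h at 37 C. Step two: add compound and 50 nM agonist for 16 h. Step three: CCF4 loading, fluorescence read.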

For assay [5], the target named is Vitamin D3 receptor (Homo sapiens) (UniProt P11473). Kind of assay: qHTS assay for small molecule agonists of vitamin D receptor signaling (AID 588543).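 Note: 0% = DMSO basal and 100% = reference agonist control.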 In a few lines:
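Agonist-mode beta-lactamase reporter: HEK293T VDR-UAS-bla cells in charcoal-stripped 2% FBS, compound series 16 h 37 C, CCF4 2 h RT. EC50 from Hill fit, scaled against DMSO and 50 nM calcitriol control.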

For assay [6], the target named is Bile acid receptor (Homo sapiens) (UniProt Q96RI1). Kind of assay: qHTS assay for small molecule antagonists of farnesoid X receptor signaling (AID 588526). Note: % is set by controls: 0 for no effect and ±100 for the full control effect. In short, it runs like this:
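Antagonist mode: titrated compounds tested against chenodeoxycholic acid stimulation (normalized to 50 uM CDCA and DMSO) in GeneBLAzer HEK293T cells for 16 h. Beta-lactamase read by CCF4 fluorescence; IC50 from Hill fits.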

Assay [7] shares this target. The assay is described as follows: qHTS assay for small molecule agonists of farnesoid X receptor signaling (AID 588527).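 Note: series mostly up to about 77 µM; 0% = vehicle basal and 100% = reference agonist.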 To be noted: HEK293T FXR-UAS-bla, beta-lactamase ratio, 16 h; activation: stronger effect = higher value. In short, it runs like this:
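FXR-UAS-bla HEK293T cells (10% dialyzed FBS) preincubated 5-7 h at 37 C, then compounds at up to 92 uM for 16 h at 37 C. CCF4 beta-lactamase read-out after 2 h RT. Normalized to chenodeoxycholic acid (100 uM) and DMSO; Hill fit gave EC50 and efficacy.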

Assay [8] is described as follows: qHTS assay for small molecule agonists of retinoid X receptor alpha signaling (AID 588544). To be noted: HEK293T RXRa-UAS-bla, beta-lactamase reporter, 18 h; 530 nm emission.
Assay [9] is described as follows: qHTS assay for small molecule activators of the human pregnane X receptor (PXR) signaling pathway (AID 720659; call rule not given here; note: 0% is about no effect).
Assay [10] concerns the target Androgen receptor (Homo sapiens) (UniProt P10275). Kind of assay: qHTS assay for small molecule agonists of androgen receptor signaling (AID 588515; active = well fitted curve in the direction sought with a large enough effect in the signal ratio, with a control signal flat; the % refers to the signal ratio; note: % is set by controls: 0 for no effect and ±100 for the full control effect). The settings on record: AR-UAS-bla HEK293, beta-lactamase ratio, agonist 16 h; stronger effect = higher value. In a few lines:
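EC50 and efficacy came from Hill fits of titrations (up to 92 uM) normalized to 30 nM R1881 as 100% and DMSO as 0%. Compound exposure was 16 h at 37 C on AR-UAS-bla HEK293 cells, with a 405/460/530 nm CCF4 fluorescence read.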

Assay [11] has the same target. The assay is described as follows: qHTS assay for small molecule antagonists of androgen receptor signaling (AID 588516; active = well fitted curve in the direction sought with a large enough effect in the signal ratio, with a control signal flat, not every such curve was filed as active; the % refers to the signal ratio; note: % is set by controls: 0 for no effect and ±100 for the full control effect). In a few lines:
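Antagonist mode: inhibition of R1881-stimulated (10 nM final) bla reporter in GeneBLAzer AR HEK 293 cells, 16 h at 37C, compounds titrated. IC50 and efficacy from Hill-equation fits of 405/460–530 nm FRET ratios.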

Assay [12] in a line: qHTS assay for small molecule agonists of the antioxidant response element (ARE) signaling pathway (AID 651741; active = well fitted activation curve with a large enough effect in the signal ratio; the % refers to the signal ratio; note: potency is the fitted concentration of half-maximal effect; for activation: % of control where 0% means no effect). In a few lines: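 HepG2 ARE-bla cells plated at 2,000 cells/well and incubated 5 h at 37 C/5% CO2 received 23 nL compound in DMSO. After 16 h at 37 C, LiveBLAzer B/G FRET substrate was applied for 2 h at room temperature and fluorescence read.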

Sequence of Peroxisome proliferator-activated receptor gamma (Homo sapiens) (P37231 whole entry, looked up): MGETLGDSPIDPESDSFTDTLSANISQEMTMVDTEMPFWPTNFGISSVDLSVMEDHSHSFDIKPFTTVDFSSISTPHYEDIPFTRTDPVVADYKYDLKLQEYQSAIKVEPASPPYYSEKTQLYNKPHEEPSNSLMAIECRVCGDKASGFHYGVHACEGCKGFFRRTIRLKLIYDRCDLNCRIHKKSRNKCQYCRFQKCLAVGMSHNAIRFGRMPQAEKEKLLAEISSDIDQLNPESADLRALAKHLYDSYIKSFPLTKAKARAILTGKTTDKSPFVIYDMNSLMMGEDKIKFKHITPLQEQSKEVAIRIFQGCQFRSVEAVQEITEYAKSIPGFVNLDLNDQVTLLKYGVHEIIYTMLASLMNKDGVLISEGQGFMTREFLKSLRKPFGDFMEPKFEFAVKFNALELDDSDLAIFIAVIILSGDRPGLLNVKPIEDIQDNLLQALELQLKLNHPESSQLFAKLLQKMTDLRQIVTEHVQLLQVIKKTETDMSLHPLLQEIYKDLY
Sequence of Vitamin D3 receptor (Homo sapiens) (P11473 whole entry, looked up): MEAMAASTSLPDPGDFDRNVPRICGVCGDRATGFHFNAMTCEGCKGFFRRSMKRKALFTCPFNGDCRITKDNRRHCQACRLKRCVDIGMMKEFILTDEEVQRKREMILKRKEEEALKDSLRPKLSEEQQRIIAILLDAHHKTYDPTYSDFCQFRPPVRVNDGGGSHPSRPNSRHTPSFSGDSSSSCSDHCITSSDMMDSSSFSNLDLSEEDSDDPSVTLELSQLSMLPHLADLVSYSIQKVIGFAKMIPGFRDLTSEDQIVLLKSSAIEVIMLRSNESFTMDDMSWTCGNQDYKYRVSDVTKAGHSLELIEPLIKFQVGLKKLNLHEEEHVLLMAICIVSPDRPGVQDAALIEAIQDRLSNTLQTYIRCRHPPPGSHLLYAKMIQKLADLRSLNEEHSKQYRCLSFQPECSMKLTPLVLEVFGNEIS
Sequence of Glucocorticoid receptor (Homo sapiens) (P04150 whole entry, looked up): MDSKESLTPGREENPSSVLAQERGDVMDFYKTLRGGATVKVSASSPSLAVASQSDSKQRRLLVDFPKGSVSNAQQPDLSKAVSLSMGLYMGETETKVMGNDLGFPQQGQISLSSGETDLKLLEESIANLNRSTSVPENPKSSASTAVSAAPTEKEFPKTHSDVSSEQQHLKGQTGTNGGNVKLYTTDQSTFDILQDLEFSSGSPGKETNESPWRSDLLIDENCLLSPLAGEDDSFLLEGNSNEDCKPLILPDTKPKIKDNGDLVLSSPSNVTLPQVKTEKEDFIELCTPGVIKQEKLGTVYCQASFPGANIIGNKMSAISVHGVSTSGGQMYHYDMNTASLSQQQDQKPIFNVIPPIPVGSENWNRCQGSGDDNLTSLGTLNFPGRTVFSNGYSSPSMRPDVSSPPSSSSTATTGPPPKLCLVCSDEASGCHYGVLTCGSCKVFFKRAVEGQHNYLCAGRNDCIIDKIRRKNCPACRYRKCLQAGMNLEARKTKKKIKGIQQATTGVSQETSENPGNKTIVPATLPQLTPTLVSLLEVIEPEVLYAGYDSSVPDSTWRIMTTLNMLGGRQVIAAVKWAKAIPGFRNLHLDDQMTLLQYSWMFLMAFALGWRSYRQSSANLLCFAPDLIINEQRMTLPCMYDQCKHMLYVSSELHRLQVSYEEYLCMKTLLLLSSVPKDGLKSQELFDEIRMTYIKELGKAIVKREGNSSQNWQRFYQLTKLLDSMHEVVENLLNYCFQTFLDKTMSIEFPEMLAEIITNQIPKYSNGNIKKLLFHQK
Sequence of Estrogen receptor (Homo sapiens) (P03372 whole entry, looked up): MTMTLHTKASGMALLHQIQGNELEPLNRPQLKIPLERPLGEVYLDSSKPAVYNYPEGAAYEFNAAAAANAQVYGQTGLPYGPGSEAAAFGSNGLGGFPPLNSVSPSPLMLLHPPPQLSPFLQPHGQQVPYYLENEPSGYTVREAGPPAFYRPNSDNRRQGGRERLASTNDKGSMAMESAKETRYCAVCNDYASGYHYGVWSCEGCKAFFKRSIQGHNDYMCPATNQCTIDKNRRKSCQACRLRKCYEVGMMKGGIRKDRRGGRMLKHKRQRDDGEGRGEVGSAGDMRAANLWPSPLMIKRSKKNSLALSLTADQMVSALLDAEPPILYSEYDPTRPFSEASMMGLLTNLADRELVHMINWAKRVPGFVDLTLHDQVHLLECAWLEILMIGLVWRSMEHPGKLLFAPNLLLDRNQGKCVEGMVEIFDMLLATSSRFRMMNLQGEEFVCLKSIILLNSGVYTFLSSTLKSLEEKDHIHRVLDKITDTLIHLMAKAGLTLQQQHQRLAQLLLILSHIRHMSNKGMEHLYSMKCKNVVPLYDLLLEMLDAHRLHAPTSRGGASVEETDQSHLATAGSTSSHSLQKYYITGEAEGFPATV
Sequence of Bile acid receptor (Homo sapiens) (Q96RI1 whole entry, looked up): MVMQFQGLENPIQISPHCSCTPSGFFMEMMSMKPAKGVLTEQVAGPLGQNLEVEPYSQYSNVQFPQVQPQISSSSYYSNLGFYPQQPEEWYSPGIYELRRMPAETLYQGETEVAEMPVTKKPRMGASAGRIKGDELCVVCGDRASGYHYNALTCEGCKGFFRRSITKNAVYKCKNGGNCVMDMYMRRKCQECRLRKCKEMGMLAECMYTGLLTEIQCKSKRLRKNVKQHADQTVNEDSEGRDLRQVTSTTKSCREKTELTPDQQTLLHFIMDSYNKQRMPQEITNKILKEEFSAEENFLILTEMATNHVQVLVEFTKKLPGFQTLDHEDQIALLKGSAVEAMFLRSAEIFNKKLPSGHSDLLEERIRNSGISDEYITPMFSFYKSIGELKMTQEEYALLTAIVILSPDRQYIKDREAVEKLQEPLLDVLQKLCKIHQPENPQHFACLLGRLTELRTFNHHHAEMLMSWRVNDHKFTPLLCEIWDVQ
Sequence of Androgen receptor (Homo sapiens) (P10275 whole entry, looked up): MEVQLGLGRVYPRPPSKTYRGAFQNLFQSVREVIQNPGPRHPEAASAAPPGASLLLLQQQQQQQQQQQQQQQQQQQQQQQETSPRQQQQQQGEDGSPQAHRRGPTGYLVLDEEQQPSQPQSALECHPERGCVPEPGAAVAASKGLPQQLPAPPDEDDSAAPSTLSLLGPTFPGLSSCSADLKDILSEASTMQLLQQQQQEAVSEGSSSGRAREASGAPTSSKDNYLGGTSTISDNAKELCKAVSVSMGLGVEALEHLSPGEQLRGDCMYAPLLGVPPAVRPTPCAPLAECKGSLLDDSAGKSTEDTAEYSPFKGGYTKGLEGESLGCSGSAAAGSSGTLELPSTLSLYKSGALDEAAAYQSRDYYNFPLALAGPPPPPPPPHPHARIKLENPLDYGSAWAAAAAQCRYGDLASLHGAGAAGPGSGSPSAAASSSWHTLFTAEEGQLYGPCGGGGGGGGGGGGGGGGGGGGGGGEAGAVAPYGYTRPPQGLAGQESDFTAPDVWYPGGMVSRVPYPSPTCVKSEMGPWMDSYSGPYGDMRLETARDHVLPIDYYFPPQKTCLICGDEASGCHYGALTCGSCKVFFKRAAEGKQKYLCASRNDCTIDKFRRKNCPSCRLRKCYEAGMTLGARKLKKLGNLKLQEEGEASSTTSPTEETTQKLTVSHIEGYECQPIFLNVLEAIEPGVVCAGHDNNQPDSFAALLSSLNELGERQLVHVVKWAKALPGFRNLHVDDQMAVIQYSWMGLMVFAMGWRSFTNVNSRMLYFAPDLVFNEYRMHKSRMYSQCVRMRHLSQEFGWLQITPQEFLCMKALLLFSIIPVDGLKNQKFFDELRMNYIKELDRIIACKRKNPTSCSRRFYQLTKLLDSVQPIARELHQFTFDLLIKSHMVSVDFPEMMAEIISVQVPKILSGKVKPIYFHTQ

Take `CSC(=O)c1c(C(F)F)nc(C(F)(F)F)c(C(=O)SC)c1CC(C)C`: the Potency result in assay [1], in assay [3] and in [4] was “inactive” in each case. Moreover, in [2], the activation is -2.18% (inactive). The compound was classed as inactive in assay [5].
As for `O=S(=O)(O)C(F)(F)C(F)(F)C(F)(F)C(F)(F)C(F)(F)C(F)(F)F`, the Potency result in assay [1], in assay [6], in assay [3] and in assay [4] was “inactive” each time. For the same compound, the activation in assay [7] was -1.09% (inactive) and 0.298% (inactive); in [2], 2.96% (inactive) and -3.35% (inactive). Also, in [8], the max response was -12.5% and -11.4%. The result in assay [9] was inactive.
Consider `CNC(=S)S`, for which the Potency result in assay [1], in assay [3] and in assay [4] was “inactive” in each case. Further, the activation in assay [2] was -6.24% (inactive). The outcome in assay [5] and in assay [9] was inactive. In addition, the max response in assay [8] is -26.8%.
For the compound `CNC(=O)Oc1cc(C)c(SC)c(C)c1`, the values for the activation in [10] and in assay [7] were 1.32% (inactive) and 5.14% (inactive), respectively. The Potency result in assay [11], in [3] and in assay [4] was “inactive” in each case. In assay [5], the call was inactive. Also, the Potency in [12] is 27.3 µM (active).
As to `CCC/C(=N\OCC)C1=C(O)CC(CC(C)SCC)CC1=O` (stereo not given), the Potency entry in assay [1], in assay [3], in assay [4] and in assay [12] was “inactive” each time. For the same compound, the activation in assay [2] is -6.86% (inactive). The outcome in [5] and in assay [9] was inactive. Moreover, the max response in [8] is -4.54%.
`CC1=C(C(=O)Nc2ccccc2)SCCO1`: the activation in assay [10] is -8.15% (inactive); in assay [7], -5.36% (inactive); in assay [2], -5.7% (inactive). In addition, the Potency result in [11], in assay [6], in assay [3], in assay [4] and in assay [12] was “inactive” each time. The outcome in [5] was inactive. The max response in [8] was -2.97%.
For the compound `COC(=O)c1sccc1S(=O)(=O)NC(=O)Nc1nc(C)nc(OC)n1`, the Potency result in assay [1], in assay [3], in assay [4] and in assay [12] was “inactive” each time. Further, in assay [2], the activation is -2.71% (inactive). The result in assay [5] and in [9] was inactive. Besides, the max response in [8] was -0.622%.
As to `CCOP(=O)(OCC)SCSP(=S)(OCC)OCC`, the activation is -6.59% (inactive) in [10], 10.4% (inactive) in assay [7] and -5.04% (inactive) in [2]. The Potency result in [11], in assay [6] and in [4] was “inactive” in each case.
Take `CCOP(=S)(OCC)SCCl`: in [10], the activation was 5.88% (inactive). In addition, the Potency entry in assay [11], in assay [6], in [3] and in [12] was “inactive” throughout. In addition, the call in assay [5] and in assay [9] was inactive.
Consider `COP(=S)(OC)Oc1c(Cl)cc(C)cc1Cl`, for which the Potency result in assay [1], in assay [3] and in assay [4] was “inactive” throughout. Also, the activation in assay [2] was 2.7% (inactive). In addition, the compound was classed as inactive in assay [5]. The max response in [8] was found to be 0.267%.
In the case of `O=[N+]([O-])Nc1nccn1Cc1ccc(Cl)nc1`, the activation in assay [10] was 20.9% (inactive); in assay [2], 0.289% (inactive). Besides, the Potency entry in assay [11], in [6], in assay [3] and in assay [4] was “inactive” in each case. The max response in assay [8] is -15.2%. In addition, the compound was classed as inactive in [9].
As to `CCSCCSP(=O)(OC)OC`, the values for the activation in [10] and in assay [2] were -9.34% (inactive) and 8.21% (inactive), respectively. The Potency result in [11], in assay [6], in assay [3] and in [4] was “inactive” in each case. Moreover, the compound was called inactive in [5] and in assay [9]. The max response in assay [8] came out at 1.71%. In assay [12], the Potency was 54.5 µM (active).
Take `CCOP(N)(=O)Oc1ccc(SC)c(C)c1` (stereo not given): the activation was -2.98% (inactive) in assay [10], 3.26% (inactive) in assay [7] and -9.53% (inactive) in [2]. Also, the Potency entry in [11], in assay [6], in [3], in assay [4] and in [12] was “inactive” throughout. For the same compound, the outcome in assay [5] was inactive. In addition, the max response in assay [8] was -16.6%.
On to `CCOP(=O)(OCC)Oc1ccc2c(C)c(Cl)c(=O)oc2c1`, for which the activation is -0.972% (inactive) in [10], 2.16% (inactive) in assay [7] and -3.39% (inactive) in assay [2]. In addition, the Potency entry in [11] and in assay [6] was “inactive” each time. The max response in assay [8] is 2.41%.
As for `CCOc1nc(C(Cl)(Cl)Cl)ns1`, the Potency entry in assay [1], in assay [3] and in assay [4] was “inactive” in each case.
For the compound `CCOP(=S)(OCC)Oc1nc(Cl)n(C(C)C)n1`, the Potency entry in [1] and in assay [4] was “inactive” each time. Moreover, the activation in [2] is 12.9% (inactive).
As for `Nc1c(Cl)c(F)nc(OCC(=O)O)c1Cl`, the activation in [10] is 0.917% (inactive); in assay [2], -4.31% (inactive). The Potency entry in assay [11], in [3] and in [4] was “inactive” each time. The max response in assay [8] was found to be 5.84%. The compound was called inactive in assay [9].
Consider `CCOP(=O)(NC(C)C)Oc1ccc(S(C)(=O)=O)c(C)c1` (stereo not given), for which the activation in assay [10] was 6.06% (inactive). The Potency entry in assay [11], in assay [6], in assay [3], in assay [4] and in assay [12] was “inactive” each time. Besides, the call in [5] was inactive.
`CC(C)CCCCCCOC(=O)c1ccccc1C(=O)OCCCCCCC(C)C`: the activation in assay [10] was 13.4% (inactive); in assay [7], 0.284% (inactive); in assay [2], 9.1% (inactive). Also, the Potency entry in assay [11], in assay [6] and in assay [12] was “inactive” each time. The result in [5] and in [9] was inactive. Further, the max response in assay [8] is -16.4%.
Consider `CC1(C)CC/C(=C\c2ccc(Cl)cc2)C1(O)Cn1cncn1` (stereo not given), for which the activation in assay [10] is -0.862% (inactive). Further, the Potency entry in [11] and in assay [4] was “inactive” each time. The outcome in [5] was inactive. The max response in assay [8] amounted to 6%.
For `COc1cc(OC)nc(NC(=O)NS(=O)(=O)c2ncccc2C(F)(F)F)n1`, the activation in assay [10] was 3.3% (inactive); in [7], -0.618% (inactive); in assay [2], -18.1% (inactive). The Potency entry in assay [11], in assay [6], in [3] and in [4] was “inactive” each time. In addition, the max response in assay [8] is -4.69%. In addition, the result in assay [9] was inactive.
Take `O=P(O)(O)CN(CP(=O)(O)O)CP(=O)(O)O`: the Potency result in assay [1], in [3] and in [4] was “inactive” each time. The activation in assay [2] was 4.25% (inactive). Moreover, the call in [5] and in assay [9] was inactive.
